Bioassay records as filed in PubChem.
Pf Dd2 growth: Plasmodium falciparum Dd2 growth inhibition; Potency, µM (doses to about 28.9 µM), hits mostly inhibitors; P. falciparum Dd2 growth, SYBR Green, 72 h; 4.3% of 120,000 active; active means well fitted inhibition curve with a large enough effect; further: nearly all actives have a fitted effect of over 65% in size
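Infected erythrocytes (Dd2, 0.3% parasitemia, 2.5% hematocrit final) are added to compound in RPMI-1640/Albumax II medium, grown 72 h at 37C in low oxygen, then lysed with saponin/Triton-X containing SYBR Green and read by fluorescence.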
Each line names hits and unclear results; the compound was inactive in the other large screens. Many of the other results were omitted from the sample, so hits are more common in it than they were.

CCc1cc(=O)n(CC(=O)Nc2ccc(F)c(Cl)c2)c(N2CCOCC2)n1	none
Cc1cccnc1NCCNc1nc(C(C)C)nc2c1cnn2C	none
COc1ccccc1C(=O)Nc1ccc2nc(SCC(=O)N(C)c3ccccc3)sc2c1	Pf Dd2 growth 8.9µM
O=C(Nc1cccc(-c2nnc3n2CCCC3)c1)c1cc(C2CC2)[nH]n1	Pf Dd2 growth 4µM
Cc1ccccc1C(=O)N1CCC2(CC1)OCC(C(=O)NCC1CCCO1)N2C(=O)c1ccccc1 (stereo not given)	none
O=C1NCCCCCCN(C(=O)Cc2cccc(F)c2)[C@H]2CCC[C@@H]12	none
CC1=C[C@@H](CNC(=O)c2cccnc2)[C@H](C(C)C)C[C@H]1CC(=O)NCc1ccccn1	none
COCc1nc(C2CCCN(C(=O)Cc3cccc(F)c3)C2)no1 (stereo not given)	none
Cc1ccc(CN(C(=O)c2ccc(F)cc2)c2ccccn2)o1	none
CC(C)N[C@H]1C[C@@H](Cc2cc(-c3ccccc3)on2)C1(C)C	none
Cc1ccc(/C=C(\C#N)C(=O)Nc2cccc(Cl)c2)o1	none
COc1ccc(C(=O)N[C@H]2C[C@@H](Cc3cc(-c4ccccc4)on3)C2(C)C)cc1	Pf Dd2 growth 4.5µM
COc1ccc(-n2c3c(cc(-c4nc(-c5ccc(Cl)cc5)cs4)c2=O)C(=O)CC(C)(C)C3)cc1Cl	none
O=C(Cn1nc2n(c1=O)CCCCC2)NCc1ccccc1Cl	none
CC(C)c1noc(CC2CCN(C(=O)c3ccc(F)cc3)CC2)n1	none
CC1=C[C@@H](CN(C)CCN(C)C)[C@H](C(C)C)C[C@H]1Cc1nnc(-c2ccccc2)o1	Pf Dd2 growth 3.5µM
Cc1nc(C)c(C(=O)N2CC(Oc3ccccc3-c3nc(C4CC4)no3)C2)s1	none
O=C1CC2(CCN(C(=O)c3ccc(Cl)cc3)CC2)Oc2ccccc2N1	none
Cc1ccc(-c2nc3ccccn3c2Nc2ccc3c(c2)OCCO3)o1	none
OCc1cc(CC2(NCc3ccc(C(F)(F)F)cc3)COC2)no1	none
COc1ccc(-c2cc3nc(C)c(CCC(=O)N4CCN(c5ccc(F)cc5)CC4)c(C)n3n2)c(OC)c1	Pf Dd2 growth 10µM
COc1ccccc1N1CCN(C(CNC(=O)C(=O)NCCN(C)C)c2cccnc2)CC1 (stereo not given)	none
Cc1ccccc1Cn1cc(-c2ccncc2)cc1C(=O)O	none
COc1ccc(C(=O)N2CCc3nc(C)nc(-c4ccc(OC)cc4)c3C2)cc1	none
COc1cccc(NC(=O)N2CCCC3(C2)Nc2cccnc2NC3=NC2CCCC2)c1 (stereo not given)	none
Cc1ccc(-n2c(C)cc(/C=C(\C#N)C(=O)Nc3ccc(C)c(C)c3)c2C)cc1	none
O=c1c2sc3ccccc3c2n(Cc2cccc(C(F)(F)F)c2)c(=O)n1Cc1ccccc1	none
CCc1ccc(NC(=O)C2CCCN(S(=O)(=O)c3cccc4nonc34)C2)cc1 (stereo not given)	none
c1ccc(-c2ccc(CN3CCOC[C@H](Oc4cnccn4)C3)cc2)cc1	Pf Dd2 growth 5.62µM
COc1ccc(CN2CC3(C2)C(=O)N(Cc2ccc(C)o2)C(=O)[C@@H]2C[C@@H](O)CN23)c2ccccc12	Pf Dd2 growth 10µM
O=C(Cc1ccccc1)NCC1CN(Cc2ccc3[nH]ccc3c2)CC12CN(c1ccccc1)C2 (stereo not given)	none
COc1ccccc1NC(=O)C1=C(C)Nc2nc(SCC(=O)c3ccc(C)cc3)nn2C1c1ccc(F)cc1 (stereo not given)	none
COCCN1CCCN(C(=O)c2ccoc2)c2ccccc21	none
CCC(=O)N1Cc2ccccc2OC2(CCN(C)CC2)C1	none
Cc1ccccc1NC(=O)CSc1nc2ccc(NC(=O)c3ccco3)cc2s1	Pf Dd2 growth 11µM
c1ccc(CN2C[C@H]3CCNC[C@H]32)cc1	none
CCCc1noc(-c2ccc(NCc3ccccc3OC)c([N+](=O)[O-])c2)n1	none
COc1ccc(C2CC(=O)c3c([nH]c(C(=O)OC4CCCCCC4)c3C)C2)cc1OC (stereo not given)	Pf Dd2 growth 10µM
CCCNC(=O)N1CCC(c2noc(-c3cccnc3)n2)C1 (stereo not given)	none
O=C1CC(c2cccc(F)c2)c2c(n3ncnc3[nH]c2=O)N1 (stereo not given)	none
Cc1cccc(CN2CCc3nc(N4CCN(c5ccccn5)CC4)ncc3C2)c1	none
CN1CCOc2c(C(=O)NCCC(N)=O)cc(-c3ccccc3)cc21	none
O=C(Nc1nc2n(n1)C(c1ccc(F)cc1)C=C(c1ccccc1)N2)c1ccc(Cl)cc1 (stereo not given)	Pf Dd2 growth 10µM
COc1ccc(C(=O)c2c(N)c(-c3nc(-c4ccc5c(c4)OCO5)cs3)c3ccccn23)cc1	none
COc1cccc(-c2cc3c(=O)n(CCNC(=O)Cc4ccc(F)cc4)ccn3n2)c1	none
CC1(C)[C@H]2CC[C@@H](CNC(=O)c3ccncc3)[C@@H]1C2	none
CN(C)C(=O)CN1C(=O)CO[C@H](c2ccc(NS(=O)(=O)c3cccc(F)c3)cc2)[C@H]1CO	none
CCCNC(=O)C1CCC(Cn2c(=O)c3sccc3n(CC(=O)NCc3ccccc3)c2=O)CC1 (stereo not given)	none
Cn1cccc1-c1cc2n(n1)CCC(=O)N2CC(=O)Nc1ccc(F)cc1Cl	none
CC1=C[C@@H](CN2CCN(c3ncccn3)CC2)[C@H](C(C)C)C[C@H]1Cc1nnc(Cc2c[nH]c3ccccc23)o1	Pf Dd2 growth 3.55µM
COc1ccc(-c2ccc3c(N)c(C(=O)Nc4cc(F)ccc4C)sc3n2)cc1	none
COc1cc2c(cc1CNC(=O)[C@H]1CCC[C@@H](O)C1)OCCO2	none
Cc1ccc(C(=O)N2CC(Oc3ccc(F)cc3C)C2)cc1	Pf Dd2 growth 11.2µM
CC(C)NC(=O)N1Cc2[nH]cnc2C[C@H]1c1nc(-c2ccccc2)no1	none
Cc1nc(NCCn2ncc3ccccc3c2=O)cc(C2CC(O)C2)n1 (stereo not given)	none
Cc1c(CC(=O)N2CCC(C#N)CC2)c2c(n1Cc1ccccc1)CCCC2=O	none
CC1CCCN1C(=O)c1cc(-c2cnn(C(C)C)c2)nc2cc(F)ccc12 (stereo not given)	none
Cc1ccn2c(=O)c(NC(=O)c3cccc([N+](=O)[O-])c3C)c(C)nc2c1	none
COc1cc(NC(=O)CN2C(=O)c3ccccc3Sc3ccc(C(=O)N4CCCC4)cc32)cc(OC)c1	Pf Dd2 growth 7.94µM
CCOc1cc(-c2nnc(SCC(=O)NCc3ccccc3)nc2-c2ccc(OC)c(OCC)c2)ccc1OC	Pf Dd2 growth 8.91µM
COc1cccc2c1OCC(Cc1cccc(N3CCNCC3)c1)C2 (stereo not given)	none
COCCCNC(=O)c1ccc2c(c1)N(Cc1ccccc1)C(=O)c1ccccc1S2	none
CN(CC1(c2ccccc2)CC1(C)C)C(=O)c1cc(COc2c(F)cccc2F)on1 (stereo not given)	none
CCNC(=O)N1CCc2cc(OC)c(OC)cc2C1CNC(=O)CC(C)C (stereo not given)	none
Cc1cccc(NC(=O)Cn2cc(C(=O)c3ccccc3)c3ccccc32)c1	none
C[C@@]1(O)CCN(Cc2ccc(Br)o2)C[C@H]1N1CCCC1	none
Cc1noc([C@@H]2CC(F)(F)CN2C(=O)c2ocnc2C)n1	none
CCc1cccc(NC(=O)Cn2c(N(C)Cc3ccccc3)nc(C)cc2=O)c1	none
CNC(=O)N1CCC(C2CCN(S(=O)(=O)C(C)C)C2)CC1 (stereo not given)	none
O=C(NCc1cccnc1Oc1cccc(C(F)(F)F)c1)c1cccs1	none
Cc1ccc(C)c(NC(=O)c2nn(C)c3c2CS(=O)(=O)c2ccccc2-3)c1	none
CCOC(=O)C1(Cc2ccccc2F)CCCN(C(=O)c2ccc3c(c2)OCCO3)C1 (stereo not given)	none
